Assay results as given in the supplement of paper PMC6897291.

Columns and labels:
RIVA [1] = assay: growth inhibition by drug plus 177Lu-lilotomab satetraxetan (1 - RLU/untreated control) (fraction); higher = stronger inhibition; settings: 177Lu-lilotomab satetraxetan 0.5 ug/ml
Outline: (§1)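 With or without 18 h pretreatment by a radiolabelled anti-CD37 antibody conjugate (~600 MBq/mg; 0.5 µg/ml RIVA, 1 µg/ml U-2932), RIVA and U-2932 cells were washed and plated at 3,000 cells/well. Pre-printed compound doses were 10/100 nM for RIVA and 10/1,000 nM for U-2932. Growth inhibition uses RealTime-Glo RLU relative to the untreated no-drug wells. The calculation is 1 − RLU/mean of 48 such wells per plate, with reads daily from day 3 after 1 h at 37°C.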

U-2932 [2] = assay: growth inhibition by drug alone (1 - RLU/untreated control) (fraction); higher = stronger inhibition; settings: 177Lu-lilotomab satetraxetan 0 ug/ml
Outline: as §1

RIVA [3] = assay: as above; settings: 177Lu-lilotomab satetraxetan 0 ug/ml
Outline: as §1

U-2932 [4] = assay: growth inhibition by drug plus 177Lu-lilotomab satetraxetan (1 - RLU/untreated control) (fraction); higher = stronger inhibition; settings: 177Lu-lilotomab satetraxetan 1 ug/ml
Outline: as §1

SMILES | growth inhibition by drug plus 177Lu-lilotomab satetraxetan (RIVA [1]; 100 nM, time (day): 5) | growth inhibition by drug plus 177Lu-lilotomab satetraxetan (RIVA [1]; 100 nM, time (day): 6) | growth inhibition by drug alone (U-2932 [2]; 10 nM, time (day): 3) | growth inhibition by drug alone (U-2932 [2]; 10 nM, time (day): 4) | growth inhibition by drug alone (U-2932 [2]; 10 nM, time (day): 5) | growth inhibition by drug alone (U-2932 [2]; 10 nM, time (day): 6) | growth inhibition by drug alone (U-2932 [2]; 1000 nM, time (day): 3) | growth inhibition by drug alone (U-2932 [2]; 1000 nM, time (day): 4) | growth inhibition by drug alone (U-2932 [2]; 1000 nM, time (day): 5) | growth inhibition by drug alone (U-2932 [2]; 1000 nM, time (day): 6) | growth inhibition by drug alone (RIVA [3]; 10 nM, time (day): 3) | growth inhibition by drug alone (RIVA [3]; 10 nM, time (day): 4) | growth inhibition by drug alone (RIVA [3]; 10 nM, time (day): 5) | growth inhibition by drug alone (RIVA [3]; 10 nM, time (day): 6) | growth inhibition by drug alone (RIVA [3]; 100 nM, time (day): 3) | growth inhibition by drug alone (RIVA [3]; 100 nM, time (day): 4) | growth inhibition by drug alone (RIVA [3]; 100 nM, time (day): 5) | growth inhibition by drug alone (RIVA [3]; 100 nM, time (day): 6) | growth inhibition by drug plus 177Lu-lilotomab satetraxetan (U-2932 [4]; 10 nM, time (day): 3) | growth inhibition by drug plus 177Lu-lilotomab satetraxetan (U-2932 [4]; 10 nM, time (day): 4) | growth inhibition by drug plus 177Lu-lilotomab satetraxetan (U-2932 [4]; 10 nM, time (day): 5) | growth inhibition by drug plus 177Lu-lilotomab satetraxetan (U-2932 [4]; 10 nM, time (day): 6) | growth inhibition by drug plus 177Lu-lilotomab satetraxetan (U-2932 [4]; 1000 nM, time (day): 3) | growth inhibition by drug plus 177Lu-lilotomab satetraxetan (U-2932 [4]; 1000 nM, time (day): 4) | growth inhibition by drug plus 177Lu-lilotomab satetraxetan (U-2932 [4]; 1000 nM, time (day): 5) | growth inhibition by drug plus 177Lu-lilotomab satetraxetan (U-2932 [4]; 1000 nM, time (day): 6) | growth inhibition by drug plus 177Lu-lilotomab satetraxetan (RIVA [1]; 10 nM, time (day): 3) | growth inhibition by drug plus 177Lu-lilotomab satetraxetan (RIVA [1]; 10 nM, time (day): 4) | growth inhibition by drug plus 177Lu-lilotomab satetraxetan (RIVA [1]; 10 nM, time (day): 5) | growth inhibition by drug plus 177Lu-lilotomab satetraxetan (RIVA [1]; 10 nM, time (day): 6) | growth inhibition by drug plus 177Lu-lilotomab satetraxetan (RIVA [1]; 100 nM, time (day): 3) | growth inhibition by drug plus 177Lu-lilotomab satetraxetan (RIVA [1]; 100 nM, time (day): 4)
C[C@]12CCC(=O)C=C1CC[C@@H]1[C@@H]2[C@@H](O)C[C@@]2(C)[C@H]1CC[C@]2(O)C(=O)CO [Hydrocortisone (Cortisol)] | 0.317 | 0.347 | – | – | – | – | – | – | – | – | – | – | – | – | – | – | – | – | – | – | – | – | – | – | – | – | – | – | – | – | – | –
COc1cc2c(N3CCN(C(=O)Nc4ccc(OC(C)C)cc4)CC3)ncnc2cc1OCCCN1CCCCC1 [Tandutinib (MLN518)] | 0.407 | 0.387 | -0.0695 | -0.0613 | -0.013 | 0.108 | -0.0914 | -0.0805 | -0.0691 | -0.0707 | -0.157 | -0.175 | -0.185 | -0.222 | -0.102 | -0.12 | -0.163 | -0.231 | -0.106 | -0.0661 | -0.0234 | 0.112 | -0.163 | -0.112 | -0.0614 | 0.0615 | 0.419 | 0.516 | 0.54 | 0.542 | 0.365 | 0.403
N#Cc1ccc(COC[C@H]2O[C@@H](n3c(NCc4ccc(Cl)c(Cl)c4)nc4c(N)ncnc43)[C@H](O)[C@@H]2O)cc1 | 0.557 | 0.551 | 0.115 | 0.0829 | -0.00792 | -0.0103 | 0.0695 | 0.0449 | -0.0886 | -0.0586 | -0.00484 | -0.0139 | -0.22 | -0.465 | -0.367 | -0.326 | -0.323 | -0.395 | -0.0128 | 0.0586 | 0.0723 | 0.037 | 0.12 | 0.128 | 0.109 | 0.165 | 0.498 | 0.574 | 0.59 | 0.586 | 0.472 | 0.543
CCNC(=O)c1noc(-c2cc(C(C)C)c(O)cc2O)c1-c1ccc(CN2CCOCC2)cc1 | 0.988 | 0.988 | 0.0556 | 0.0532 | -0.00948 | 0.11 | 0.942 | 0.972 | 0.981 | 0.982 | 0.0724 | -0.0275 | -0.068 | -0.156 | 0.971 | 0.977 | 0.978 | 0.975 | 0.117 | 0.0968 | 0.0861 | 0.245 | 0.936 | 0.973 | 0.981 | 0.984 | 0.398 | 0.414 | 0.469 | 0.516 | 0.982 | 0.988
O=C(NCCCNc1nc(Nc2cccc(NC(=O)N3CCCC3)c2)ncc1I)c1cccs1 | 0.603 | 0.64 | 0.201 | 0.14 | 0.0194 | 0.047 | 0.0736 | 0.137 | 0.35 | 0.462 | 0.342 | 0.272 | 0.262 | 0.207 | 0.339 | 0.317 | 0.346 | 0.36 | 0.198 | 0.238 | 0.304 | 0.353 | 0.223 | 0.302 | 0.491 | 0.618 | 0.795 | 0.787 | 0.812 | 0.838 | 0.547 | 0.558
O=c1cc(-c2cccc3c2Sc2ccccc2S3)oc(N2CCOCC2)c1 | 0.405 | 0.382 | -0.0795 | -0.0657 | -0.0216 | 0.0484 | -0.0815 | -0.0342 | -0.0721 | -0.125 | -0.212 | -0.223 | -0.243 | -0.318 | -0.0838 | -0.0652 | -0.119 | -0.19 | -0.0246 | -0.00365 | 0.0233 | 0.166 | -0.108 | -0.0389 | -0.0219 | 0.0537 | 0.36 | 0.504 | 0.522 | 0.526 | 0.335 | 0.399
Cn1cc(-c2ccc3nnc(C(F)(F)c4ccc5ncccc5c4)n3n2)cn1 | 0.428 | 0.429 | -0.0908 | -0.108 | -0.0614 | -0.0112 | -0.151 | -0.112 | -0.0976 | 0.0327 | -0.216 | -0.252 | -0.259 | -0.266 | -0.157 | -0.252 | -0.203 | -0.226 | -0.0849 | -0.0323 | 0.0158 | 0.0612 | -0.131 | -0.0707 | -0.0177 | 0.142 | 0.285 | 0.449 | 0.457 | 0.453 | 0.342 | 0.401
C[C@]1(O)C[C@@H](c2nc(-c3ccc4ccc(-c5ccccc5)nc4c3)c3c(N)nccn32)C1 [Linsitinib (OSI-906)] | 0.417 | 0.42 | -0.0175 | -0.0545 | -0.0282 | 0.0189 | -0.0281 | -0.0257 | -0.0322 | 0.0723 | -0.215 | -0.216 | -0.261 | -0.348 | -0.356 | -0.307 | -0.329 | -0.365 | -0.0826 | -0.0138 | 0.0354 | 0.14 | -0.09 | -0.0306 | 0.0298 | 0.223 | 0.4 | 0.48 | 0.495 | 0.5 | 0.283 | 0.4
CC[C@]1(O)C[C@H]2CN(CCc3c([nH]c4ccccc34)[C@@](C(=O)OC)(c3cc4c(cc3OC)N(C=O)[C@H]3[C@@](O)(C(=O)OC)[C@H](OC(C)=O)[C@]5(CC)C=CCN6CC[C@]43[C@@H]65)C2)C1 [Vincristine] | 0.973 | 0.979 | 0.944 | 0.954 | 0.97 | 0.978 | 0.964 | 0.972 | 0.979 | 0.984 | 0.941 | 0.955 | 0.965 | 0.971 | 0.938 | 0.955 | 0.962 | 0.967 | 0.958 | 0.97 | 0.978 | 0.982 | 0.972 | 0.978 | 0.983 | 0.988 | 0.964 | 0.976 | 0.983 | 0.985 | 0.956 | 0.967
c1ccc(-c2nn3c(c2-c2ccnc4cc(OCCN5CCOCC5)ccc24)CCC3)nc1 | 0.439 | 0.459 | 0.0304 | 0.0254 | 0.0259 | -0.126 | 0.0168 | -0.0245 | -0.0928 | -0.157 | -0.0878 | -0.000924 | -0.142 | -0.487 | -0.472 | -0.252 | -0.3 | -0.522 | 0.0114 | 0.0692 | 0.139 | 0.155 | -0.0195 | 0.0208 | 0.0497 | 0.121 | 0.46 | 0.581 | 0.585 | 0.558 | 0.237 | 0.413
Cc1nc(Nc2ncc(C(=O)Nc3c(C)cccc3Cl)s2)cc(N2CCN(CCO)CC2)n1 | 0.901 | 0.91 | -0.00248 | -0.0473 | -0.15 | -0.0827 | 0.487 | 0.65 | 0.693 | 0.752 | 0.376 | 0.323 | 0.282 | 0.128 | 0.779 | 0.826 | 0.856 | 0.867 | -0.0537 | -0.0412 | -0.0107 | 0.0287 | 0.607 | 0.75 | 0.816 | 0.88 | 0.558 | 0.581 | 0.582 | 0.575 | 0.838 | 0.89
CC[C@H]1OC(=O)[C@H](C)[C@@H](O[C@H]2C[C@@](C)(OC)[C@@H](O)[C@H](C)O2)[C@H](C)[C@@H](O[C@@H]2O[C@H](C)C[C@H](N(C)C)[C@H]2O)[C@](C)(O)C[C@@H](C)CN(C)[C@H](C)[C@@H](O)[C@]1(C)O [Azithromycin (Zithromax)] | 0.576 | 0.561 | 0.204 | 0.13 | 0.0304 | -0.0338 | 0.0821 | 0.11 | 0.0532 | -0.0307 | 0.16 | 0.206 | 0.16 | 0.0424 | 0.0514 | 0.129 | 0.0797 | -0.0131 | 0.138 | 0.178 | 0.198 | 0.299 | 0.0676 | 0.168 | 0.163 | 0.224 | 0.526 | 0.619 | 0.633 | 0.639 | 0.499 | 0.586
COc1cc2ncnc(Nc3ccc(Oc4ccccc4)cc3)c2cc1OC | 0.556 | 0.521 | 0.0897 | 0.0909 | 0.0445 | -0.0326 | 0.038 | 0.0615 | 0.0344 | 0.0553 | 0.00348 | 0.0579 | -0.00953 | -0.188 | -0.0251 | 0.00379 | -0.0229 | -0.143 | 0.0456 | 0.0896 | 0.111 | 0.169 | -0.11 | 0.0137 | 0.0447 | 0.175 | 0.521 | 0.598 | 0.605 | 0.616 | 0.526 | 0.567
O=C(O)Cc1cccc(OCCCN(Cc2cccc(C(F)(F)F)c2Cl)CC(c2ccccc2)c2ccccc2)c1 | 0.874 | 0.893 | 0.116 | 0.0747 | -0.121 | -0.11 | 0.111 | 0.127 | -0.0348 | -0.224 | 0.0962 | 0.115 | 0.0874 | -0.0108 | 0.667 | 0.512 | 0.515 | 0.524 | 0.0517 | 0.0894 | 0.143 | 0.142 | 0.162 | 0.224 | 0.223 | 0.228 | 0.667 | 0.666 | 0.678 | 0.677 | 0.86 | 0.858
